# Assay outcomes (PubChem BioAssay)
# ClpP mod: qHTS Assay for Activators of ClpP. Potency, µM (top dose mostly 57.5 µM), without a hit: at the highest dose activity change, negative = active. purified B. subtilis ClpP, FRET peptide cleavage, 20 min. actives 1.9% (n = 340,000); active means well fitted falling curve with a large enough effect; inconclusive means small, poorly fitted or top-dose-only effect; inactive means no such curve, though single readings can be large or run the other way; further: potency means the concentration at half of the fitted maximal effect; the source files actives as falling curves though it sought activators and does not explain the sign; nearly all actives have a fitted effect of over 65% in size
#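 Buffer: 100 mM Tris/HCl pH8, 100 mM KCl, 0.05% low protease BSA, 2.5% glycerol, 0.01% Tween-20. ClpP 10 microg/mL final; 20 min RT; delta FRET normalized to ADEP and DMSO controls.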
# RGS4 inhibitor: Inhibitors of Regulator of G Protein Signaling (RGS) 4: qHTS | Transcreener GDP fluorescence polarization, RGS4-accelerated GTP hydrolysis | Potency, µM (highest dose often 114 µM), for inactives: top-dose activity change, negative = inhibition, usual class: inhibitors | actives 0.039% (n = 390,000) | AID 504845, 2011; further: potency means the concentration at half of the fitted maximal effect; on the % scale 0 is the no-effect control and ±100 the full control effect; nearly all actives have a fitted effect of over 75% in size
# Target sequence (P49798 whole entry, looked up): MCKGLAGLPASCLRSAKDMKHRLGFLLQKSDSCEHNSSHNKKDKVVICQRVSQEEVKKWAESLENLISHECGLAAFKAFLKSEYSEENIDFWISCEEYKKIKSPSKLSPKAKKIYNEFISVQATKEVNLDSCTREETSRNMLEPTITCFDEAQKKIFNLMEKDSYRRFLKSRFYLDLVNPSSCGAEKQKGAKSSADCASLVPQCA
#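 MLSMR compounds (23 nl, pin-transferred) preincubated 10 min at room temperature with a 500nM (2x) first reagent, then RGS4 at 900nM (2x) plus Transcreener GDP mix added; fluorescence polarization (620/688 nm) read before and after 90 min at 30 °C.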
# S-ASM inh: Inhibitors of Secretory Acid Sphingomyelinase (S-ASM): qHTS. actives 0.006% (n = 340,000). Potency, µM (top dose mostly 57.5 µM), for inactives: at the highest dose activity change, negative = inhibition, hits mostly inhibitors. placental ASM, HMU-PC fluorogenic substrate, 60 min. Sphingomyelin phosphodiesterase (Homo sapiens), P17405; further: potency means the concentration at half of the fitted maximal effect
# Target sequence (P17405 47-631 limits assumed): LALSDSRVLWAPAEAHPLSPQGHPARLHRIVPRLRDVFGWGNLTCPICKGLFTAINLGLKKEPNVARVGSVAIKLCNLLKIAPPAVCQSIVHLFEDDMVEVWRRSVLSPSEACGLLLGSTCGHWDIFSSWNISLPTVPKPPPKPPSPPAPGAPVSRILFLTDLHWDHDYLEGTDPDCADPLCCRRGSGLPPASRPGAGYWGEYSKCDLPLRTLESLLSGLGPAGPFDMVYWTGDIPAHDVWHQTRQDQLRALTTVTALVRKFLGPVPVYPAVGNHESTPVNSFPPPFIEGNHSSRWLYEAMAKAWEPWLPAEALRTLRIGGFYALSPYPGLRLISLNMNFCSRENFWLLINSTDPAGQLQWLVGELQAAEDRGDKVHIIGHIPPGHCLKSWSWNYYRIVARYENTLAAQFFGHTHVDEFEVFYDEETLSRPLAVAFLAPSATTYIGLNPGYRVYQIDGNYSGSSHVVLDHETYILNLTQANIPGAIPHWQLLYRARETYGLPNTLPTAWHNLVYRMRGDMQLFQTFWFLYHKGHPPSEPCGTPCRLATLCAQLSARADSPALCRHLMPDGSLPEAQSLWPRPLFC
#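 HMU-PC0 cleavage (9 uM final) by human placental ASM, 60 min at 37 °C following 10 min compound exposure at RT; stopped at pH 10, fluorescence Ex 386/Em 447 nm.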
# Mito fusion act: qHTS Assay for Small Molecule Inhibitors of Mitochondrial Division or Activators of Mitochondrial Fusion; S. cerevisiae fusion-defective mutant growth rescue, CellTiterGlo 48 h; Potency, µM (top dose mostly 46.1 µM), for the others: top-dose growth rescue (activation), most hits filed as activators; actives 0.23% (n = 320,000); AID 485298, 2010; further: potency means the concentration at half of the fitted maximal effect; % of control where 0% means no effect; nearly all actives have a fitted effect of over 45% in size
#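 Read-out: ATP-based luminescence (CellTiterGlo, 10 min ambient) reporting growth of fusion-defective ts yeast after 48 hours at 37C on glycerol/ethanol YPEG medium in the presence of compound.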
# LDHA inh: qHTS assay for inhibitors of human lactate dehydrogenase. purified LDHA, NADH/diaphorase-resazurin fluorescence; active compounds read low. actives 0.15% (n = 480,000). activity change, % (values are at about 110 or 230 µM). L-lactate dehydrogenase A chain (Homo sapiens), P00338; in the data active means activity change below about -30%; inconclusive means mostly about -25% to -30%;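 further: plate controls were DMSO wells for no effect and wells without enzyme for full effect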
#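 Human LDH5 (2 nM) was incubated with 0.06 mM NADH and 0.2 mM pyruvate for 5 min at room temperature in Tris pH 7.4. Remaining NADH was coupled through diaphorase/resazurin, and resorufin fluorescence was read at 0 and 20 min.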
# IDH1 R132H inh: qHTS for Inhibitors of mutant isocitrate dehydrogenase 1 (IDH1): qHTS; actives 0.093% (n = 390,000); IDH1-R132H enzyme, NADPH consumption, diaphorase/resazurin fluorescence; Isocitrate dehydrogenase [NADP] cytoplasmic (Homo sapiens), O75874; AID 602179, 2012; Potency, µM (highest dose often 76.6 µM), for the others: at the top dose activity change, negative = inhibition, hits mostly inhibitors; further: potency means the concentration at half of the fitted maximal effect; on the % scale 0 is the no-effect control and ±100 the full control effect; nearly all actives have a fitted effect of over 65% in size
#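 IDH1-R132H (0.5 ug/mL) preincubated 30 min with compound, then NADPH (0.016 mM) and alpha-KG (2 mM) added; 80 min at RT, pH 7.5. Remaining NADPH coupled via diaphorase/resazurin to fluorescence (540/590 nm); concentration-response curves normalized to no-enzyme control.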
# Starred values were filed as active, the others as inactive; u = inconclusive; x = no result given; ! = not confirmed by another sample; [ ] = remark or other dose. Many of the other results were omitted from the sample, so hits are more common in it than they were. Unless noted, the call rests on the fitted dose curve; in most records, active means well fitted curve in the direction sought with a large enough effect; inconclusive means small, poorly fitted or top-dose-only effect, or another doubt; inactive means no such curve, though single readings can be large; an effect the other way counts as inactive or inconclusive.
SMILES,ClpP mod,RGS4 inhibitor,S-ASM inh,Mito fusion act,LDHA inh,IDH1 R132H inh
FC(F)(F)c1cc(-c2ccccc2)nc(NC2CCCC2)n1,31.6µM*,-9.2%,4.2%,-0.4%,-2.7,1.7%
CC1(C)Nc2ccccc2C(=O)N1NS(=O)(=O)c1ccccc1,-2.7%,-12.8%,3.6%,-0.6%,-8.2,1.1%
COc1ccc(-c2nc3c4ccccc4[nH]c(=O)n3n2)cc1,31.6µM*,-15.9%,5.5%,8.9%,-12.3,4.7%
C=CCOc1cccc(NC(=O)c2ccccc2C)c1,x,x,x,x,2.5,x
O=C(Cc1ccccc1)Nc1ccc(N2CCOCC2)c(Cl)c1,x,x,x,x,-3.7,x
COCCOC(=O)/C(C#N)=C/c1ccc(O)c(I)c1,x,x,x,x,0.8,x
O=C(c1ccc(Cl)c(S(=O)(=O)N2CCCCC2)c1)N1CCCCC1,-0.1%,u,-0.1%,0.0%,-1.3,-2.0%
COc1cc(-c2nnc(-c3ccccc3)o2)cc(OC)c1OC,u,-12.4%[11.4 µM],-0.4%,10.6%,0.5,6.1%
CCn1c(=O)c(=O)[nH]c2cc(C(=O)NC3CC3)ccc21,31.6µM*,21.3%,1.8%,-2.9%,-5.7,-1.0%
Cc1ccc(C)c(/C=C/c2cc(C(=O)O)c3ccccc3n2)c1,x,x,x,x,6.8,x
Cn1c(=O)c(=O)n(C)c2cc(N3CCOCC3)c(NS(=O)(=O)c3ccc(C(C)(C)C)cc3)cc21,x,x,x,x,-8.4,x
COC(=O)c1ccccc1NC1CC(=O)N(c2c(C)cccc2C)C1=O (stereo not given),8.91µM*,-4.4%,80.9%,3.5%,-6.4,-1.0%
CC1CCc2c(sc(NC(=O)c3cccs3)c2C(=O)O)C1 (stereo not given),-4.9%,-4.9%,9.5%,-42.1%,-39.6*,-2.0%
CCCCn1nnc(NC(=O)COc2ccc(C3CCCCC3)cc2)n1,x,x,x,x,3.0,x
CC(=O)c1ccc(OC(=O)c2nn(C(C)C)c(=O)c3ccccc23)cc1,x,x,x,x,-0.2,x
COc1cc2c(cc1NC(=O)c1cc(-c3ccncc3)nc3ccccc13)oc1ccccc12,-24.7%,-33.7%,u,0.2%,-5.8,8.8%
CCCCCCCOc1ccc(-c2ccc(C(=O)O)cc2)cc1,x,x,x,x,-15.2,x
Cc1ccc(C)c(Nc2nc3c(S(=O)(=O)c4ccc(C(C)C)cc4)nnn3c3ccsc23)c1,35.5µM*,17.4%,x,x,-3.9,u
Cc1c(C)c2ccc(OCc3nn[nH]n3)cc2oc1=O,x,x,x,x,12.1,x
O=C1CCCc2c1cc(C(=O)NCc1ccco1)c(=O)n2-c1ccc(Cl)cc1,20µM*,-43.3%,-6.5%,-5.8%,11.4,5.1%
Cn1cc(C2NC(=O)c3ccccc3N2)c2ccccc21 (stereo not given),28.2µM*,1.9%,33.9%,x,0.2,3.3%
Cc1ccc(S(=O)(=O)N(C)c2ccc(C(=O)Nc3ccccc3C(=O)N3CCOCC3)cc2)cc1,17.8µM*,31.9%,-1.2%,4.9%,-6.8,3.8%
CCOc1cc(/C=C2\NC(=O)NC2=O)cc(Cl)c1OCc1cccc(F)c1,x,x,x,x,2.1,x
Cc1ccc2nc3c(cc(C#N)c(=O)n3-c3nnc(SCc4ccccc4)s3)c(=O)n2c1,4.5%,-8.8%,x,x,-1.7,x
CCOC(=O)c1c(C2COc3ccccc3O2)csc1NC(=O)c1ccccc1 (stereo not given),14.1µM*,-21.8%,-1.3%,-2.9%,-4.1,0.0%
SMILES,ClpP mod,RGS4 inhibitor,S-ASM inh,Mito fusion act,LDHA inh,IDH1 R132H inh
O=C(c1ccc(-n2cncn2)c([N+](=O)[O-])c1)N1CCN(S(=O)(=O)c2ccccc2F)CC1,14.1µM*,-7.6%,0.4%,-4.5%,0.3,1.8%
Cn1c(C(=O)NCc2ccco2)cc2c(=O)[nH]c3ccccc3c21,28.2µM*,10.4%,9.1%,3.7%,-6.7,5.0%
C=CCNc1nc(-c2cc(C)n(-c3cc(C)on3)c2C)cs1,x,x,x,x,-0.6,x
CCc1nc2cc(C#N)c(C#N)cc2nc1C,x,x,x,x,0.6,x
Cc1ccc(OCCCC(=O)N2CCOCC2)cc1,10µM*,-41.3%[11.4 µM],-0.6%,-0.4%,0.4,-2.2%
FC(F)(F)c1cccc(NC(=S)NCCc2c[nH]c3ccccc23)c1,x,x,x,x,0.5,x
COc1cc(NC(C)=O)c2ncccc2c1[N+](=O)[O-],22.4µM*,-30.2%,-2.0%,13.8%,14.9,19.8%
COc1cc(/C=C(\C#N)C(=O)Nc2nnc(C(F)(F)F)s2)ccc1OCc1ccc(C(F)(F)F)cc1C(F)(F)F,x,18.9µM*,x,-42.9%,x,x
CNC(=O)c1ccsc1NC(=O)c1ccc2c(c1)CCCC2,u,1.2%,u,5.62µM*,-5.9,5.5%
O=C(NCCCN1CCCC1=O)c1cccc(S(=O)(=O)N2CCN(c3ccccc3)CC2)c1,15.8µM*,6.2%,-1.2%,-0.4%,-0.5,5.8%
CC1CCN(C2=C(NS(=O)(=O)c3ccc(Cl)cc3)C(=O)c3ccccc3C2=O)CC1,x,1.6%,-0.3%,15.8µM*,28.8,0.0%
Cc1ccc2c(c1)[nH]c1c(=O)n(CCN3CCCCC3)cnc12,u,11.3%,0.5%,2.0%,-4.0,1.9%
Fc1ccc2nc(Nc3ccccc3)sc2c1,11.2µM*,-5.5%,-2.6%,17.3%,-12.6,6.3%
CCCCN(C)CCCNC(=O)c1cc(=O)[nH]c2ccc(S(=O)(=O)N3CCCCC3C)cc12 (stereo not given),-8.9%,6.3%[56.9 µM],5.4%,35.5µM*,0.8,-13.0%
COc1cc(/C=C(/C#N)c2ccc(F)cc2)ccc1Oc1ccc([N+](=O)[O-])cn1,31.6µM*,-3.0%,-4.7%,19.3%,-0.9,1.4%
CS(=O)(=O)Nc1ccc(NC(=O)c2cc(-c3cccs3)on2)cc1,x,x,x,x,5.3,x
CCCCCCCCCC(=O)OCC(CO)OC(=O)CCCCCCCCC (stereo not given),x,26.7µM*,x,x,x,x
COCC(=O)NNC(=O)c1ccccc1OC,x,-26.2%,1.7%,-1.2%,-3.7,-2.3%
